Inconclusive results are not listed. Where a call stands in place of a potency, no number is given. The source made the active and inactive calls. Calls follow the shape of the dose curve; as a rule, active = well fitted cell-killing curve with a large enough effect in the repeat runs; inconclusive = weak or mixed curves, or effect the other way; inactive = flat fitted curve, though single readings scatter.
Assay: Human pregnane X receptor (PXR) small molecule agonists, qHTS cell viability counter screen (AID 1346977); also: nearly all actives have a fitted effect of over 50% in size
Conditions: PXR-Luc HepG2 viability, CellTiter-Fluor, 24 h; series mostly up to 92.4 µM
Source text: U.S. Tox21 Program National Center for Advancing Translational Sciences [NCATS] NIH Chemical Genomics Center [NCGC] U.S. Environmental Protection Agency [EPA] National Institutes of Environmental Health Sciences [NIEHS] National Toxicology Program [NTP] U.S. Food and Drug Administration [FDA] Tox21 Assay Overview: The human pregnane X receptor (hPXR) regulates the expression of several drug metabolizing enzymes and induction of these proteins is a major mechanism for developing drug resistance in cancer. One such key enzyme catalyzing the drug metabolism is cytochrome P450 3A4 (CYP3A4). Changes in CYP3A4 expression affect drug metabolism, thereby reducing the therapeutic efficacy and altering toxicological response to a drug and which finally causes adverse drug interaction. To screen Tox21 libraries for compounds that activate hPXR-mediated CYP3A4 gene expression, PXR-Luc HepG2 cells were used. Also cytotoxicity of the compounds was tested in parallel by measuring the cell viability using CellTiter-Fluor assay system in the same wells.
Tox21 Assay Protocol Summary: PXR-Luc HepG2 cells were dispensed at 2,000 per well in 5uL of assay medium containing 5% charcoal-stripped FBS into white solid bottom 1536-well plates (Corning Life Sciences, Corning, NY) using a Multidrop Combi (Thermo Scientific, Waltham, MA) dispenser. The assay plates were incubated at 37 C and 5% CO2 for 5hr, and then 23nL of compounds dissolved in DMSO and positive control were transferred using a Pintool station (Wako, San Diego, CA). The assay plates were incubated at 37C and 5% CO2 for 24hr. For cytotoxicity read, after 23hr incubation at 37C, 1uL CellTiter-Fluor reagent (Promega Corporation, Madison, WI) was added to each well of the assay plates using Flying Reagent Dispenser (FRD, Aurora Discovery, San Diego, CA). After 1hr incubation at 37C and 5% CO2, the fluorescence signal was quantified using a ViewLux plate reader (PerkinElmer, Shelton, CT).
Potency is read from the fitted curve at half-maximal effect.

Row | Compound | Potency | activity change, negative = cytotoxicity
1 | CC[C@H](C)[C@H]1O[C@]2(C=C[C@@H]1C)C[C@@H]1C[C@@H](C/C=C(\C)[C@@H](O[C@H]3C[C@H](OC)[C@@H](O[C@H]4C[C@H](OC)[C@@H](NC)[C@H](C)O4)[C@H](C)O3)[C@@H](C)/C=C/C=C3\CO[C@@H]4[C@H](O)C(C)=C[C@@H](C(=O)O1)[C@]34O)O2 | 6.86 µM (active) | –
2 | O=Cc1ccccc1 | inactive | –
3 | COP(=S)(OC)Oc1nc(Cl)c(Cl)cc1Cl | inactive | –
4 | COc1cnc(OC)n2nc(NS(=O)(=O)c3c(OCC(F)F)cccc3C(F)(F)F)nc12 | inactive | –
5 | Nc1c(Cl)c(Cl)c(Cl)c(Cl)c1Cl | inactive | –
6 | Cc1ccn2nc(S(=O)(=O)Nc3c(F)cccc3F)nc2n1 | inactive | –
7 | CCCCC/C=C\C/C=C\C/C=C\C/C=C\CCCC(=O)NCC(=O)O | inactive | –
8 | O=C(O)CCCCCCNC1c2ccccc2CCc2ccccc21 | inactive | –
9 | Clc1c(Cl)c(Cl)c(Cl)c(Cl)c1Cl | – | 0.664% [at 8.39 µM] (inactive)
10 | C=C(C)C(=O)[O][Sn]([CH2]CCC)([CH2]CCC)[CH2]CCC | 0.306 µM (active) | –
11 | CC(C)=CC1C(C(=O)OC(C#N)c2cccc(Oc3ccccc3)c2)C1(C)C (stereo not given) | inactive | –
12 | CC(=O)[O][Sn]([c]1ccccc1)([c]1ccccc1)[c]1ccccc1 | 0.306 µM (active) | –
13 | O=S1(=O)OCC2C(CO1)C1(Cl)C(Cl)=C(Cl)C2(Cl)C1(Cl)Cl (stereo not given) | inactive | –
14 | COc1nc(C)nc(NC(=O)NS(=O)(=O)c2ccccc2Cl)n1 | inactive | –
15 | CCC[CH2][Sn]([CH2]CCC)([CH2]CCC)[CH2]CCC | 15.4 µM (active) | –
16 | CCOC(=O)Cc1ccccc1 | inactive | –
17 | N#Cc1c2ccccc2cc2ccccc12 | inactive | –
18 | CSC(=O)c1c(C(F)F)nc(C(F)(F)F)c(C(=O)SC)c1CC(C)C | inactive | –
19 | CNN | inactive | –
20 | C#CC1(O)CCCCC1 | inactive | –

Row | Compound | Potency | activity change, negative = cytotoxicity
21 | CCOP(=S)(OCC)SC(CCl)N1C(=O)c2ccccc2C1=O (stereo not given) | inactive | –
22 | ClCBr | inactive | –
23 | Oc1cccc(Cl)c1Cl | inactive | –
24 | CC(=O)[O-].CC(=O)[O-].CC(=O)[O-].[Cr+3] | inactive | –
25 | CCC(C)Br (stereo not given) | inactive | –
26 | BrCC(Br)(Br)Br | inactive | –
27 | COP(=S)(NC(C)C)Oc1ccc(C)cc1[N+](=O)[O-] (stereo not given) | inactive | –
28 | CC(C)[C@@H](Nc1ccc(C(F)(F)F)cc1Cl)C(=O)OC(C#N)c1cccc(Oc2ccccc2)c1 (stereo not given in full) | inactive | –
29 | Cc1ccc(C)c2ccccc12 | inactive | –
30 | Nc1ccc(Cl)cc1C(=O)c1ccccc1F | inactive | –
31 | C1=CCC=C1 | inactive | –
32 | CN1[C@@H]2CC[C@H]1CC(O)C2 (stereo not given in full) | inactive | –
33 | CNC(=O)Oc1cc(C)cc(C(C)C)c1 | inactive | –
34 | CC[N+]1(CC)CCC(OC(=O)C(O)(c2ccccc2)c2ccccc2)C1 (stereo not given) | inactive | –
35 | CC(C)NCC(O)c1ccccc1Cl (stereo not given) | inactive | –
36 | CCCCC(CC)COC(=O)OOC(C)(C)C (stereo not given) | inactive | –
37 | O=NN(CCO)CCO | inactive | –
38 | CNC(=O)/C=C(\C)OP(=O)(OC)OC | inactive | –
39 | ClC1=C(Cl)[C@]2(Cl)[C@H]3[C@H]([C@@H]4C=C[C@H]3C4)[C@@]1(Cl)C2(Cl)Cl | inactive | –
40 | O=C(O)[C@H](O)[C@@H](O)C(=O)O | inactive | –

Source: PubChem BioAssay (Tox21)
